dFosB act-1: enhances mouse delta FosB homodimer DNA binding. P13346. activation, % at 25 µM. purified delta FosB, TAMRA-CDK5 oligo fluorescence polarization; percent of positive-control signal above neutral wells. 340,000 compounds, 0.99% hits;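 active = mean activation above about 17%, with every replicate also reaching it, limit read from the data, passing the limit was not always enough; inconclusive = only one of the two conditions met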
Target sequence (P13346 whole entry, looked up): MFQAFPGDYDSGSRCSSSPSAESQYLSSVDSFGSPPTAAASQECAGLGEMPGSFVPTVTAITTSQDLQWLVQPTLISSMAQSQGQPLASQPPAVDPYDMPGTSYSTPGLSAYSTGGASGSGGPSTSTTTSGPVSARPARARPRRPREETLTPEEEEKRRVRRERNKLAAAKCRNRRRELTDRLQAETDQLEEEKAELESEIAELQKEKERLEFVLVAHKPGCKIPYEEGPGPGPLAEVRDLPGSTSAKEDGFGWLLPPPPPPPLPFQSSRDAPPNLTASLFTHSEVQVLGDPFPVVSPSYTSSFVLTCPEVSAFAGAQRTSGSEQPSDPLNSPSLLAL
HSP90 inh: inhibitors of HSP90 luciferase refolding in rabbit reticulocyte lysate | 290,000 compounds, 0.91% hits | inhibition, % at 5.6 µM | luciferase refolding luminescence, 3 h;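 active = inhibition above the screen-wide mean plus 3 SD, computed separately per campaign, cut at about 16% in these data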;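 also: inhibitors lower the luminescence because luciferase stays unfolded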
MPTP block: inhibitors of mitochondrial permeability transition pore; isolated mouse mitochondria, Ca2+ swelling absorbance, 30 min; inhibition, % at 10 µM; 360,000 compounds, 1.4% hits; AID 602449;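 active = inhibition of 50% or more, scaled per plate between neutral and stimulator controls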
HSF1 inhib: HSF1 inhibition. NIH3T3-HGL HSE-luciferase, MG132-induced, luminescence 8 h; active compounds read low. activity change, negative = inhibition, % at 7.5 µM (by protocol). 300,000 compounds, 0.77% hits. AID 2098;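 active = more than half of replicate wells show activity change below -50%, luminescence cut by over half; inconclusive = some wells, but at most half, below -50%; inactive = no replicate well below -50%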;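 also: luciferase reports HSF-1 transcriptional activity via heat shock element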
HSF-1 act: increases HSF-1 driven luciferase reporter signal. NIH3T3-HGL HSF-1 luciferase reporter, MG132, 8 h; 100% = twice DMSO control signal. activation, % at 9 µM. 300,000 compounds, 1.7% hits. AID 504408;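 active = mean replicate activation of at least 50% with a set share of replicates each reaching 50%; inconclusive = only one of those two conditions met; inactive = mean below 50% and too few replicates reaching it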
Platelet DG rel: modulates dense granule release in human platelets; human platelet-rich plasma, SFLLRN dense granule ATP release, luminescence; inhibition, %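 (compounds screened at 7.5 µM in platelet-rich plasma)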; 300,000 compounds, 0.22% hits; AID 1663;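 active = mean replicate score, as percent of positive control, at or above 50; inconclusive = mean below 50 but at least one replicate at or above 50; inactive = mean and every replicate below 50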
HSP90 inh confirm: confirmation of HSP90 inhibitors; shares compounds with HSP90 inh; rabbit reticulocyte lysate, luciferase refolding luminescence, 3 h; inhibition, % at 5.9 µM; 2,300 compounds, 64% hits; in the data active = inhibition above about 18%
luciferase ctr: blocks native firefly luciferase in HSP90 counter-screen; purified native firefly luciferase, luminescence; inhibition, % at 5.9 µM; 2,300 compounds, 48% hits; shares compounds with HSP90 inh;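 active = inhibition above the mean inhibition of all tested sample wells plus 3 SD, cut at about 10% in these data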
dFosB act-2: activators of mouse delta FosB homodimer DNA binding; shares compounds with dFosB act-1; purified delta FosB, TAMRA-CDK5 oligo fluorescence polarization; normalised: neutral wells 0, positive control 100; activation, % at 24.9 µM; 2,400 tested, under 10 active; AID 588690;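 active = highest replicate activation at or above 34% and every replicate reaching that threshold; inconclusive = meets only one of the two criteria; inactive = meets neither criterion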;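 also: higher polarization means more probe DNA bound by delta FosB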
MPTP counter: Rhodamine 123 counter-screen of mitochondrial pore hits; AID 624504; 5,000 compounds, 78% hits; shares compounds with MPTP block; inhibition, % at 10 µM; isolated mitochondria, membrane potential, Rhodamine 123 fluorescence; in the data active = inhibition above about 22%
MPTP abs DR: dose response confirmation of mitochondrial permeability transition pore inhibitors; shares compounds with MPTP block; isolated mitochondria swelling, absorbance; IC50, µM; 780 compounds, 58% hits; in the data active = IC50 below about 20 µM
MPTP counter DR: active in counter-screen for permeability transition pore inhibitors. shares compounds with MPTP block. isolated mitochondria counterscreen, fluorescence read-out. IC50, µM. 780 compounds, 49% hits; in the data active = IC50 below about 80 µM
Hits are given with their value; 0 = inactive; ? = inconclusive; - = no result shown. Sampled rows, rich in hits. Any-hit rate of the full collection: about 4.9%.

SMILES	dFosB act-1	HSP90 inh	MPTP block	HSF1 inhib	HSF-1 act	Platelet DG rel	HSP90 inh confirm	luciferase ctr	dFosB act-2	MPTP counter	others
Cc1cccc(N(O)C(=O)Nc2cccc(Cl)c2)c1	0	26.2	64.4	0	0	0	62.5	0	-	83.8
Cc1nnc(N/N=C/c2cc([N+](=O)[O-])c(N3CCC(C)CC3)cc2N2CCC(C)CC2)n1N	0	75.6	83.2	0	0	0	0	0	-	65.8
O=C(CN1C(=O)c2ccccc2C1=O)Nc1ccccc1	24	0	0	0	0	0	-	-	0	-
CCN(C(=O)Nc1cccc(Cl)c1)c1ccccc1	0	0	0	0	0	0	-	-	-	-
COc1cc(Cl)ccc1OCc1cc(C(=O)N2CCN(C3CCCCC3)CC2)no1	-	-	0	-	-	-	-	-	-	-
COC(=O)c1ccc(NC(=O)c2sc3nc(-c4ccccc4)cn3c2C)cc1	25.6	20.7	0	0	0	0	17.7	0	0	-
COc1ccc(C(=O)Nc2nnc(SCC(=O)NC3CC3)s2)cc1	22.4	22.5	0	0	0	0	28.6	16.1	0	-
Cc1ccc(Nc2nc(N)c3ccccc3n2)cc1C	42.4	26.3	0	0	0	0	53.5	36.8	0	-
N/C(=N\OC(=O)C(c1ccccc1)c1ccccc1)c1cccnc1	0	0	0	0	0	0	-	-	-	-
O=C(Nc1ccc(C(=O)N2CCCC2)cc1)Nc1ccc(Cl)cc1Cl	0	0	0	0	0	0	-	-	-	-
O=C1CCCC(=O)N1CCCCCCN1C(=O)CCCC1=O	-	-	0	-	-	-	-	-	-	-
O=C(N/N=C/c1cccnc1)c1ccc(NC(=O)c2ccc(Cl)cc2)cc1	42.5	19.5	0	0	0	0	0	0	0	-
CCCCCC(=O)N1C[C@@H](n2cc(COC(=O)c3ccccc3)nn2)[C@H](O)C[C@@H]1c1ccccc1	-	-	0	-	-	-	-	-	-	-
CCCCCCCCN1C(=O)[C@H](CC(=O)NCCCOCCCC)C[C@@]2(C(=O)OC)CCCCC=C12	-	-	0	-	-	-	-	-	-	-
CCOC(=O)c1c(C)[nH]c(C)c1C(=O)COC(=O)c1nc2nccc(C)n2n1	0	0	0	0	0	0	-	-	-	-
Cc1c(NC(=O)Nc2ccccc2)c(=O)n(-c2ccccc2)n1C	0	0	0	0	0	0	-	-	-	-
COC(=O)C(CCSC)NC(=O)c1cn(-c2ccc(OC)cc2)c(=O)c2ccccc12 (configuration not stated)	0	0	0	0	0	0	-	-	-	-
O=C(CN(c1cccc([N+](=O)[O-])c1)S(=O)(=O)c1ccccc1)NCc1cccnc1	0	0	0	0	0	0	-	-	-	-
CCOc1cc2[nH]c(=S)n(Cc3ccc(C(=O)NCCN(CC)CC)cc3)c(=O)c2cc1OCC	25	0	0	0	0	0	-	-	0	-
CCOC(=O)c1sc(NC(=O)Nc2ccccc2F)nc1C	0	37.3	57.7	-73.8	0	0	75.7	70.8	-	68.3
Cc1ccc(OC(=O)COc2ccccc2C)c(-n2nc3ccccc3n2)c1	0	0	0	0	0	0	-	-	-	-
O=[N+]([O-])c1ccc2nc(/C=C/c3ccc(Cl)cc3)[nH]c2c1	0	27.9	90.0	0	0	0	0	0	-	80.1
COc1cc2[nH]c(=O)n(Cc3ccc(C(=O)NCCCN4CCC(C)CC4)cc3)c(=O)c2cc1OC	28	0	0	0	0	0	-	-	0	-
O=C(CN(Cc1ccccc1)S(=O)(=O)c1ccc(S(=O)(=O)N2CCOCC2)cc1)Nc1ccccc1	0	0	0	0	0	0	-	-	-	-
CCc1ccc(Nc2n[n+](-c3ccccc3)c(-c3ccc(N(CC)CC)cc3)s2)cc1	74.6	20.1	95.5	0	0	0	45.8	0	-	113.6
SMILES	dFosB act-1	HSP90 inh	MPTP block	HSF1 inhib	HSF-1 act	Platelet DG rel	HSP90 inh confirm	luciferase ctr	dFosB act-2	MPTP counter	others
COc1ccccc1CCNC(=O)C(=O)NCC1OCCN1S(=O)(=O)c1ccc2c(c1)OCCO2 (configuration not stated)	0	0	0	0	0	0	-	-	-	-
CCN(CC)CCOC(=O)c1ccc(NC(=O)CCCN2C(=O)S/C(=C/c3ccc(OC)cc3)C2=S)cc1	0	33.5	60.7	0	0	0	30.0	0	-	0
Cc1nn(C(C)(C)C)c(C)c1/C=N/OC(=O)Nc1ccc(Cl)c(Cl)c1	0	78.3	72.8	-95.3	0	0	85.9	84.9	-	75.9
O=[N+]([O-])c1ccc2[nH]cc(S(=O)(=O)N3CCN(c4cccc(Cl)c4)CC3)c2c1	26	0	0	0	0	0	-	-	0	-
O=[N+]([O-])c1ccc(O)c(N=Cc2sc3ccccc3c2O)c1	0	21.4	59.8	0	0	0	0	0	-	67.3
O=C(CSc1nccn1Cc1ccccc1)NC1CCCC1	0	0	0	0	0	0	-	-	-	-
Cc1cc(C)c2nc3nc(C)c(C)cc3c(N)c2c1	26	0	0	0	0	0	-	-	0	-
CC(=O)c1sc(NC(=O)c2ccc(Cl)cc2)nc1C	34.4	42.1	0	0	0	0	24.7	0	0	-
C=CCn1c(=N)n(CC(=O)c2cccc([N+](=O)[O-])c2)c2ccccc21	0	0	0	0	0	0	-	-	-	-
OCCCNc1ncnc2c1ncn2[C@H]1CN(Cc2ccc3c(c2)OCO3)C[C@@H](CO)O1	-	-	0	-	-	-	-	-	-	-
Fc1ccc(NC(=S)N/N=C/c2cccc(Br)c2)c(F)c1	36	0	0	0	0	0	-	-	0	-
Cc1cc2nc3ccc(=[N+](C)C)cc-3sc2cc1N	0	81.8	62.9	0	57.8	0	89.4	37.9	-	36.6
CCC(C)c1ccc2oc(-c3ccc(NC(=O)Cn4cnc5c(=O)n(C)c(=O)n(C)c54)cc3)nc2c1 (configuration not stated)	0	26.1	84.1	0	0	0	27.5	17.5	-	0	MPTP abs DR=0;MPTP counter DR=41.4
COc1ccc(C(C(=O)NCCC(C)C)N(CCN2CCOCC2)C(=O)Cn2nnc3ccccc32)c(OC)c1 (configuration not stated)	0	0	0	0	0	0	-	-	-	-
COc1cccc(-n2c(SCC(=O)N3CCc4ccccc43)nnc2-c2c[nH]c3ccccc23)c1	0	0	0	0	0	0	-	-	-	-
Cc1cc(C)nc(NS(=O)(=O)c2ccccc2)n1	0	0	0	0	0	0	-	-	-	-
Cc1c(C)c2ccc(OCC(=O)Nc3nccs3)cc2oc1=O	31.5	57.8	0	0	0	0	73.5	55.5	0	-
CC1CCN(C(=O)N2c3ccccc3Sc3ccccc32)CC1	0	19.1	65.1	0	0	0	0	0	-	34.5

Bioassay records deposited in PubChem by several laboratories.
